Pf growth 96h = P. falciparum growth inhibition at 96 hours; AID 504834; P. falciparum luciferase reporter growth, 96 h; Potency, µM (doses to about 28.7 µM), for the others: at the top dose activity change, negative = inhibition, actives largely listed as inhibitors; hit rate 6.9% among 320,000; further: on the % scale 0 is the no-effect control and ±100 the full control effect
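Readout is luminescence from an integrated firefly luciferase in P. falciparum. Red cells, 2% hematocrit and 0.05% parasitemia final, were cultured with compound through two parasite generations (96 hours) at 37 C, 5% CO2.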
AMA1 RON2 block = AMA1-RON2 (P. falciparum) interaction inhibition; AlphaScreen AMA1-biotinylated RON2 peptide binding; Potency, µM (titrated, usually from 58.2 µM), inactives show at the highest dose activity change, negative = inhibition, hits mostly inhibitors; hit rate 0.2% among 360,000; AID 720542;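 further: 0% = vehicle wells and -100% = peptide control; nearly all actives have a fitted effect of over 45% in size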
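AMA1 (3D7) with his tag at 25 nM final met compounds first, then biotinylated RON2 peptide at 25 nM; detection used donor plus acceptor beads, 10 µg/mL apiece, read by AlphaScreen after 30 min at room temperature.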
Pf growth 48h = inhibits P. falciparum growth in the first generation, 48 h. P. falciparum luciferase growth in erythrocytes, 48 h. Potency, µM (titrated, usually from 28.7 µM), for the others: top-dose activity change, negative = inhibition, hits mostly inhibitors. hit rate 5.9% among 310,000. AID 504832; further: on the % scale 0 is the no-effect control and ±100 the full control effect
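Read-out is firefly luciferase luminescence from an integrated reporter in P. falciparum, so falling signal marks reduced parasite growth. Infected erythrocytes were at 2% hematocrit and 0.1% parasitemia (final) in Albumax-supplemented RPMI 1640.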
SARS PLP yeast = blocks SARS-CoV papain-like protease in a yeast assay; AID 485353; hit rate 0.19% among 330,000; S. cerevisiae expressing SARS-CoV PLpro, growth rescue; Potency, µM (titrated, usually from 32.9 µM), for the others: at the top dose activity, positive = growth rescue, hits mostly activators; calls by dose curve; further: 0% is about no effect; nearly all actives have a fitted effect of over 55% in size
The depositor's hits bear a star; i = inactive; u = inconclusive; x = no result shown; [ ] = remark or other dose. The list is not random: actives were taken first. Their share in the collection is about 9.4%. Unless noted, the call rests on the fitted dose curve; in most records, active means well fitted curve in the direction sought with a large enough effect; inconclusive means small, poorly fitted or top-dose-only effect, or another doubt; inactive means no such curve, though single readings can be large; an effect the other way counts as inactive or inconclusive. Potency means the concentration at half of the fitted maximal effect.

SMILES	Pf growth 96h	AMA1 RON2 block	Pf growth 48h	SARS PLP yeast
CCCCNC(=O)Cn1c(=O)c2c(ncn2CCC(C)C)n(Cc2ccccc2)c1=O	2.3µM*	7%	u	-3%
O=C(CN(Cc1ccc(F)cc1)C(=O)CNS(=O)(=O)c1ccccc1)NCc1ccco1	-3%	0%	2%	10%
NP(=O)(OCC(F)(F)F)Oc1ccc(Cl)cc1 (centres undefined)	-8%	-6%	12%	u
O=C(c1cccs1)N(Cc1ccco1)c1nc(-c2ccc(F)cc2)cs1	-12%	0%	13µM*	3%
O=C(CSc1nnc(-c2cc3ccccc3cc2O)n1Cc1ccco1)N1CCc2ccccc2C1	1.7µM*	62%	x	-12%
COc1ccc(OC)c(NS(=O)(=O)c2ccc(-c3coc(C)n3)cc2)c1	-14%	-16%	11%	2%
CC1(C(=O)NS(=O)(=O)c2cccc(F)c2)CCN1C(=O)C/C=C/c1ccccc1 (centres undefined)	x	10%	x	x
C#CCOCCOCCOCCNc1nc(N2CCOCC2)nc(N2CCN(C(=O)[C@H](CCC(=O)O)n3cc(C(N)[C@H](C)CC)nn3)CC2)n1 (some centres undefined)	10%	59%	1%	1%
Fc1ccc2c(c1)nnn2C1CCN(Cc2nnnn2C2CCCCC2)CC1	-8%	-11%	u	-4%
COc1ccc(C)cc1-n1c(=O)c2ccccc2c2ccccc2c1=O	39%	-10%	2%	-9%
CCC(C)n1cnc2c(c1=O)c1nc3ccccc3nc1n2-c1ccc2c(c1)OCCO2 (centres undefined)	13µM*	-9%	14%	15%
CCN1CCN(Cc2ccc(NC(=O)c3cc(NC(=O)c4nccnc4N)cc(OC)c3)cc2C(F)(F)F)CC1	1.5µM*	-8%	1.7µM*	-4%
CCOC(=O)CN1NC2(CCC(C)CC2)NC1=S (centres undefined)	2%	1%	x	13%
O=C(Cc1cccc(NC(=O)C2CCN(C(=O)CCc3ccccc3)CC2)c1)Nc1cccc(C(=O)N2CCCC2)c1	u	-3%	12µM*	-7%
COc1ccc2[nH]c3c(N4CCc5ccccc5C4)ncnc3c2c1	u	-25%	u	-19%
Cc1[nH][nH]c(=O)c1N=Nc1ccc(F)cc1	1%	13%	1%[0.00184 µM]	0%
Cc1ccc(C)c(Oc2coc3cc(OCC(=O)Nc4ccccc4C(C)C)ccc3c2=O)c1	7.4µM*	x	13µM*	4%
CCOc1cc2c(cc1OCC)-n1cccc1C(c1cc(C)c(OC)cc1C)NC2 (centres undefined)	17%	-14%	6.6µM*	0%
CCNC(=O)CC1SC(=Nc2ccc(Cl)cc2)N(CC)C1=O (centres undefined)	u	-3%	3%	8%
Nc1nc2nccc(-c3ccc(Cl)cc3)n2n1	x	3%	u	-47%
Cc1ccc(S(=O)(=O)N[C@@H](Cc2ccccc2)C(=O)N2CCC(C(=O)N[C@@H](CCC(N)=O)C(=O)O)CC2)cc1	37%	-1%	22%	1%
c1coc(-c2ccnc3nc(-n4cccc4)nn23)c1	u	-13%	10µM*	0%
COc1ccccc1C(=O)N(Cc1ccccc1)c1ccc(C)cc1	u	-2%	u	-7%
COc1ccc(NC(=O)CN(C)C(=O)c2ccc(-c3cccc(C(F)(F)F)c3)o2)cc1	0.37µM*	-15%	u	5%
Nc1nonc1-n1nnc(C(=O)N/N=C/c2ccc(Br)cc2)c1CN1CCOCC1	15%	34%	-9%	0%
SMILES	Pf growth 96h	AMA1 RON2 block	Pf growth 48h	SARS PLP yeast
Cc1ccccc1-n1c(SCC(=O)Nc2ccccc2)nc2nc3c(cc2c1=O)CCCC3	46%	-4%	u	9%
O=C(Cc1ccccc1F)N1CCN(CC(=O)N2CCCC2)CC1	x	-3%	x	-1%
CC(C)(C)c1ccc(C(O)CCCN2CCC(C(O)(c3ccccc3)c3ccccc3)CC2)cc1 (centres undefined)	12µM*	-9%	u	1%
COc1ccc(-c2nc(N3CCC(C)CC3)[nH]c(=O)c2C#N)cc1	x	-4%	u	7%
COc1cccc(Oc2cn[nH]c2-c2ccc(OCC(=O)NN)cc2O)c1	u	101%	u	6%
CC/C(=N/Nc1ccccc1)c1cnnc(-c2ccccc2)n1	0.1µM*	-2%	0.13µM*	-21%
O=C(NCCc1ccccc1)c1ccc(Cl)c(S(=O)(=O)N2CCOCC2)c1	10µM*	0%	u	-3%
COc1cc(-c2cc(C(=O)NCc3ccc(S(N)(=O)=O)cc3)c3ccccc3n2)cc(OC)c1OC	u	19%	u	-1%
CCCNC(=O)c1c(N)n(CC2CCCO2)c2nc3ccccc3nc12 (centres undefined)	u	31%	-55%	-38%
COc1cc(/C=N/NC(=O)c2ccc(CN3C(=O)c4cccc5cccc3c45)cc2)cc(OC)c1O	u	81%	8.3µM*	-2%
COc1ccc(OC)c(C(O)C2CCCCN2)c1 (centres undefined)	3.3µM*	-7%	u	-1%
Oc1ccc2ccccc2c1N=Nc1ccccc1F	u	10µM*	-21%	-2%
CCC(=O)Nc1ccc(Cl)c(NC(=O)c2ccc([N+](=O)[O-])cc2)c1	u	11%	66%	-7%
OC(COc1ccc(Cl)cc1Cl)Cn1ccnc1 (centres undefined)	-13%	12%	x	-2%
O=C(NCc1ccccc1)C(c1cccnc1)N(C(=O)c1ccccn1)c1cccc(F)c1 (centres undefined)	-6%	-4%	-28%	1%
CCN(CC)c1ccc(S(=O)(=O)N2CCOCC2)cc1NC(=O)Cn1nc(C)c([N+](=O)[O-])c1C	12µM*	4%	u	8%
CCOc1ccccc1Nc1nnc(SCC(=O)Nc2nc(-c3ccc(OC)cc3)cs2)s1	u	27%	u	1%
CCn1c(N)c(C(=O)Nc2ccccc2C(=O)OC)sc1=S	13µM*	1%	61%	0%
CCN(c1ccccc1)S(=O)(=O)c1ccc(Cl)c(C(=O)N(CC2CCCO2)C2CCS(=O)(=O)C2)c1 (centres undefined)	u	30%	1.7µM*	1%
CCOc1ccccc1NC(=O)CN(c1ccc(OC)cc1)S(=O)(=O)c1c(C)noc1C	u	-14%	9.3µM*	-21%
CC[C@]1(O)C[C@H]2CN(CCc3c([nH]c4ccccc34)[C@@](C(=O)OC)(c3cc4c(cc3OC)N(C=O)[C@H]3[C@@](O)(C(=O)OC)[C@H](OC(C)=O)[C@]5(CC)C=CCN6CC[C@]43[C@@H]65)C2)C1	9.5µM*	x	0.085µM*	x
c1ccc2c(CNC3CCCCC3)c[nH]c2c1	13µM*	-4%	x	-2%
Cc1cccc(NC(=O)COC(=O)c2ccccc2-c2nc3ccccc3s2)c1C	-8%	-3%	11%	-16%
CCOC(=O)C1(Cc2cccc(OC)c2)CCCN(Cc2nccn2CC)C1 (centres undefined)	12µM*	-8%	u	-1%
COC(=O)c1cc(NC(=O)CN2CCc3cc4c(cc3C2)OCCCO4)cc(C(=O)OC)c1	9.3µM*	-6%	-6%	-13%
O=C(C(=O)c1ccc(O)cc1)c1ccccc1	227%	-1%	2%	0%
Cc1oc(-c2ccc(Cl)cc2)nc1CN1CCC(C(=O)NCCCN2CCCC(C)C2)CC1 (centres undefined)	7%	-5%	2.1µM*	23%
CCOc1ccc(-c2nc(N)ncc2Oc2cccc(OC)c2)c(O)c1	u	-4%	x	0%
O=C(CCn1nc(-c2ccc(Cl)cc2)ccc1=O)NCc1cccnc1	4%	-10%	1.2µM*	2%

Screening results: PubChem, National Center for Advancing Translational Sciences (NCATS)
